# Source: the supplement of paper PMC10037445
# In all, about 2,900 compounds were measured (“NF-kB SEAP reporter activity, fold change vs agonist alone”: median about 0.99, highest 2% from about 2.6 on). Only a selection was taken, and the highest values are over-represented in it overall.
# Tests used:
# RAW-Dual [1] = assay: NF-kB SEAP reporter activity, fold change vs agonist alone; higher = enhanced NF-kB activity
# Summary of the method: (§1)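 Library stock was pin-tooled at 50 nL into 384-well plates of RAW-Dual macrophages (50,000 cells/well, DMEM), followed 1 h later by a PRR agonist, and the cells were kept at 37 °C, 5% CO2. Supernatant collected after 20 hours was read for IRF by QuantiLuc luminescence and for NF-κB by QuantiBlue absorbance at 620 nm. Reporter activity is fold change over agonist-alone wells, and a well counted as cytotoxic when its IncuCyte confluency was below 70% of agonist controls in both mask sets.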
# RAW-Dual [2] = assay: NF-kB SEAP reporter activity, fold change vs agonist alone; cytotoxicity flag (confluency mask): not cytotoxic; higher = enhanced NF-kB activity
# Summary of the method: as §1
# RAW-Dual [3] = assay: NF-kB SEAP reporter activity, fold change vs agonist alone; cytotoxicity flag (confluency mask): cytotoxic (confluency <70% of control); higher = enhanced NF-kB activity
# Summary of the method: as §1
# [4] = library stock concentration (final ~1000-fold dilution): 10 mM, cytotoxicity flag (confluency mask): not cytotoxic, agonist: Imiquimod (TLR7) […]
# [5] = library stock concentration (final ~1000-fold dilution): 10 mM, cytotoxicity flag (confluency mask): not cytotoxic, agonist: MPLA (TLR4) […]
# [6] = agonist: ODN 1826 (TLR9) 0.5 ug/mL
# [7] = agonist: Pam2CSK4 (TLR2/6) 0.1 ug/mL
# [8] = agonist: Pam3CSK4 (TLR2/1) 0.1 ug/mL
# [9] = library stock concentration (final ~1000-fold dilution): 10 mM, cytotoxicity flag (confluency mask): cytotoxic (confluency <70% of control), agonist: Imiquimod (TLR7) […]
# [10] = library stock concentration (final ~1000-fold dilution): 10 mM, cytotoxicity flag (confluency mask): cytotoxic (confluency <70% of control), agonist: MPLA (TLR4) […]
smiles,measurement,setting,value
COc1ccccc1N1CCN(CC(O)COc2cccc3ccccc23)CC1.Cl.Cl (centres undefined),NF-kB SEAP reporter activity,RAW-Dual [1]; [4],1.01
same,NF-kB SEAP reporter activity,RAW-Dual [1]; [5],0.766
O=C(NO)c1ccc(CC(=O)N(CCO)c2ccccc2)cc1 (library stock concentration (final ~1000-fold dilution): 10 mM),NF-kB SEAP reporter activity,RAW-Dual [2]; agonist: LPS (TLR4) 0.1 ug/mL,1.94
same,NF-kB SEAP reporter activity,RAW-Dual [2]; [6],1.74
same,NF-kB SEAP reporter activity,RAW-Dual [2]; [7],0.801
same,NF-kB SEAP reporter activity,RAW-Dual [2]; [8],1.21
COc1cc(C(=O)N(CCCc2ccccc2)Cc2ccc(CC(=O)O)cc2)cc(OC)c1C (library stock concentration (final ~1000-fold dilution): 10 mM),NF-kB SEAP reporter activity,RAW-Dual [2]; agonist: LPS (TLR4) 0.1 ug/mL,1.19
same,NF-kB SEAP reporter activity,RAW-Dual [2]; [6],0.976
same,NF-kB SEAP reporter activity,RAW-Dual [2]; [7],0.823
same,NF-kB SEAP reporter activity,RAW-Dual [2]; [8],0.908
O=C(NO)c1ccc(CC(=O)N(CCO)c2ccccc2)cc1,NF-kB SEAP reporter activity,RAW-Dual [1]; [4],1.15
same,NF-kB SEAP reporter activity,RAW-Dual [1]; [5],1.79
CCCCN(Cc1ccc(C(=O)NO)cc1)C(=O)Nc1ccccc1 (library stock concentration (final ~1000-fold dilution): 10 mM),NF-kB SEAP reporter activity,RAW-Dual [2]; agonist: LPS (TLR4) 0.1 ug/mL,6.63
same,NF-kB SEAP reporter activity,RAW-Dual [2]; [6],2.5
same,NF-kB SEAP reporter activity,RAW-Dual [2]; [7],1.18
same,NF-kB SEAP reporter activity,RAW-Dual [2]; [8],1.73
CCCCN(Cc1ccc(C(=O)NO)cc1)C(=O)Nc1ccccc1,NF-kB SEAP reporter activity,RAW-Dual [1]; [4],1.52
same,NF-kB SEAP reporter activity,RAW-Dual [1]; [5],2.9
COc1cc(C(=O)N(CCCc2ccccc2)Cc2ccc(CC(=O)O)cc2)cc(OC)c1C,NF-kB SEAP reporter activity,RAW-Dual [1]; [4],1.1
same,NF-kB SEAP reporter activity,RAW-Dual [1]; [5],1.11
CC(C)CNc1ccnc(NCc2csc(-c3ccccc3)n2)n1.Cl,NF-kB SEAP reporter activity,RAW-Dual [1]; [9],1.85
same,NF-kB SEAP reporter activity,RAW-Dual [1]; [10],1.47
CC(C)CNc1ccnc(NCc2csc(-c3ccccc3)n2)n1.Cl (library stock concentration (final ~1000-fold dilution): 10 mM),NF-kB SEAP reporter activity,RAW-Dual [3]; agonist: LPS (TLR4) 0.1 ug/mL,1.62
same,NF-kB SEAP reporter activity,RAW-Dual [3]; [6],0.221
same,NF-kB SEAP reporter activity,RAW-Dual [3]; [7],0.625
same,NF-kB SEAP reporter activity,RAW-Dual [3]; [8],0.446
Nc1ccn(C2OC(CO)C(O)C2(F)F)c(=O)n1 (centres undefined),NF-kB SEAP reporter activity,RAW-Dual [1]; [9],2.14
same,NF-kB SEAP reporter activity,RAW-Dual [1]; [10],1.35
Nc1ccn(C2OC(CO)C(O)C2(F)F)c(=O)n1 (centres undefined) (library stock concentration (final ~1000-fold dilution): 10 mM),NF-kB SEAP reporter activity,RAW-Dual [3]; agonist: LPS (TLR4) 0.1 ug/mL,0.91
same,NF-kB SEAP reporter activity,RAW-Dual [3]; [6],1.88
same,NF-kB SEAP reporter activity,RAW-Dual [3]; [7],1.18
same,NF-kB SEAP reporter activity,RAW-Dual [3]; [8],1.05
CCCCCCOC(=O)c1cc(O)c(=O)c2c(O)c(O)c(OC)cc2c1 (library stock concentration (final ~1000-fold dilution): 10 mM),NF-kB SEAP reporter activity,RAW-Dual [2]; agonist: LPS (TLR4) 0.1 ug/mL,0.614
same,NF-kB SEAP reporter activity,RAW-Dual [2]; [6],0.459
same,NF-kB SEAP reporter activity,RAW-Dual [2]; [7],0.599
same,NF-kB SEAP reporter activity,RAW-Dual [2]; [8],0.895
CCCCCCOC(=O)c1cc(O)c(=O)c2c(O)c(O)c(OC)cc2c1,NF-kB SEAP reporter activity,RAW-Dual [1]; [4],1.2
same,NF-kB SEAP reporter activity,RAW-Dual [1]; [5],0.857
NC(=O)c1cccc2nc(-c3ccc(C4CCCN4)cc3F)[nH]c12 (centres undefined) (library stock concentration (final ~1000-fold dilution): 10 mM),NF-kB SEAP reporter activity,RAW-Dual [2]; agonist: LPS (TLR4) 0.1 ug/mL,0.553
same,NF-kB SEAP reporter activity,RAW-Dual [2]; [6],0.198
same,NF-kB SEAP reporter activity,RAW-Dual [2]; [7],1.03
same,NF-kB SEAP reporter activity,RAW-Dual [2]; [8],1
NC(=O)c1cccc2nc(-c3ccc(C4CCCN4)cc3F)[nH]c12 (centres undefined),NF-kB SEAP reporter activity,RAW-Dual [1]; [4],1.14
same,NF-kB SEAP reporter activity,RAW-Dual [1]; [5],0.748
COC(=O)CC(O)(CCCC(C)(C)O)C(=O)OC1C(OC)=CC23CCCN2CCc2cc4c(cc2C13)OCO4 (centres undefined) (library stock concentration (final ~1000-fold dilution): 10 mM),NF-kB SEAP reporter activity,RAW-Dual [3]; agonist: LPS (TLR4) 0.1 ug/mL,0.397
same,NF-kB SEAP reporter activity,RAW-Dual [3]; [6],0.169
same,NF-kB SEAP reporter activity,RAW-Dual [3]; [7],0.0771
same,NF-kB SEAP reporter activity,RAW-Dual [3]; [8],0.133
COC(=O)CC(O)(CCCC(C)(C)O)C(=O)OC1C(OC)=CC23CCCN2CCc2cc4c(cc2C13)OCO4 (centres undefined),NF-kB SEAP reporter activity,RAW-Dual [1]; [9],0.141
same,NF-kB SEAP reporter activity,RAW-Dual [1]; [10],0.255
Cc1ccc(C(=O)N(CCCN)C(c2oc3cc(Cl)ccc3c(=O)c2Cc2ccccc2)C(C)C)cc1.Cl (centres undefined),NF-kB SEAP reporter activity,RAW-Dual [1]; [4],0.905
same,NF-kB SEAP reporter activity,RAW-Dual [1]; [5],1.03
Cc1ccc(C(=O)N(CCCN)C(c2oc3cc(Cl)ccc3c(=O)c2Cc2ccccc2)C(C)C)cc1.Cl (centres undefined) (library stock concentration (final ~1000-fold dilution): 10 mM),NF-kB SEAP reporter activity,RAW-Dual [2]; agonist: LPS (TLR4) 0.1 ug/mL,0.189
same,NF-kB SEAP reporter activity,RAW-Dual [2]; [6],0.953
same,NF-kB SEAP reporter activity,RAW-Dual [2]; [7],0.344
same,NF-kB SEAP reporter activity,RAW-Dual [2]; [8],0.73
Oc1cc(CNC(=S)/C=C/c2cc(O)c(O)c(Br)c2)cc(O)c1O,NF-kB SEAP reporter activity,RAW-Dual [1]; [4],1.78
same,NF-kB SEAP reporter activity,RAW-Dual [1]; [5],2.29
Oc1cc(CNC(=S)/C=C/c2cc(O)c(O)c(Br)c2)cc(O)c1O (library stock concentration (final ~1000-fold dilution): 10 mM),NF-kB SEAP reporter activity,RAW-Dual [2]; agonist: LPS (TLR4) 0.1 ug/mL,3.51
same,NF-kB SEAP reporter activity,RAW-Dual [2]; [6],2.77
same,NF-kB SEAP reporter activity,RAW-Dual [2]; [7],1.67
same,NF-kB SEAP reporter activity,RAW-Dual [2]; [8],0.821
Cc1cc2c(F)c(Oc3ncnn4cc(OCC(C)OC(=O)C(C)N)c(C)c34)ccc2[nH]1 (centres undefined) (library stock concentration (final ~1000-fold dilution): 10 mM),NF-kB SEAP reporter activity,RAW-Dual [3]; agonist: LPS (TLR4) 0.1 ug/mL,1.52
same,NF-kB SEAP reporter activity,RAW-Dual [3]; [6],0.94
same,NF-kB SEAP reporter activity,RAW-Dual [3]; [7],0.759
same,NF-kB SEAP reporter activity,RAW-Dual [3]; [8],1.13
Cc1cc2c(F)c(Oc3ncnn4cc(OCC(C)OC(=O)C(C)N)c(C)c34)ccc2[nH]1 (centres undefined),NF-kB SEAP reporter activity,RAW-Dual [1]; [9],1.98
same,NF-kB SEAP reporter activity,RAW-Dual [1]; [10],1.72
Nc1ccn(CC(CO)OCP(=O)(O)O)c(=O)n1 (centres undefined),NF-kB SEAP reporter activity,"RAW-Dual [1]; library stock concentration (final ~1000-fold dilution): 10 mM water, cytotoxicity flag (confluency mask): not cytotoxic, agonist: Imiquimod (TLR7) […]",0.956
same,NF-kB SEAP reporter activity,"RAW-Dual [1]; library stock concentration (final ~1000-fold dilution): 10 mM water, cytotoxicity flag (confluency mask): not cytotoxic, agonist: MPLA (TLR4) […]",1.04
Nc1ccn(CC(CO)OCP(=O)(O)O)c(=O)n1 (centres undefined) (library stock concentration (final ~1000-fold dilution): 10 mM water),NF-kB SEAP reporter activity,RAW-Dual [2]; agonist: LPS (TLR4) 0.1 ug/mL,1.2
same,NF-kB SEAP reporter activity,RAW-Dual [2]; [6],1.23
same,NF-kB SEAP reporter activity,RAW-Dual [2]; [7],1.32
same,NF-kB SEAP reporter activity,RAW-Dual [2]; [8],1.29
